# Measurements taken from PubChem BioAssay (NCATS).
# Results filed as inconclusive are left out. Where a call stands in place of a potency, no number is given. The source made the active and inactive calls. Calls come from the whole dose curve; as a rule, active = well fitted inhibition curve with a large enough effect; inconclusive = small, poorly fitted or top-dose-only effect; inactive = no such curve, though single readings can be large or run the other way.
# System: Zika virus NS2B-NS3 protease (unlinked complex)
# Assay: Primary screen GU Rhodamine qHTS for Zika virus inhibitors: Unlinked NS2B-NS3 protease assay (AID 1347159); note: nearly all actives have a fitted effect of over 60% in size
# Details: Recombinant ZIKV NS2B-NS3 protease, Rhodamine110 substrate fluorescence; series mostly up to 107 µM
# Summary of the method: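 In dose–response format, inhibition of unlinked protease (25 nM) was measured with 1.5 microM bis-peptide Rhodamine110 substrate. Aprotinin served as the intraplate control.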
# Potency is the fitted concentration of half-maximal effect.
row,Compound,Potency
1,COc1cc(C2OCC3(O)C(c4ccc(O[C@@H]5O[C@H](CO)[C@@H](O)[C@H](O)[C@H]5O)c(OC)c4)OCC23O)ccc1O (some centres undefined),inactive
2,COC(=O)C1(O)C(OC(C)=O)CCC2C3(CC(c4ccoc4)OC3=O)C(C)=CCC21C(=O)OC (centres undefined),inactive
3,COc1cc(/C=C/C(=O)OC[C@H]2O[C@@H](OC3OC=C(C(=O)O)C4C(O)CC(C)(O)C34)[C@H](O)[C@@H](O)[C@@H]2O)cc(OC)c1O (some centres undefined),inactive
4,C[C@]12CCC[C@](C)(C(=O)O)C1CCC13CC(CO)C(CCC12)C3 (some centres undefined),inactive
5,CC(=O)N[C@H]1[C@H](O[C@H]2CC[C@]3(C)C4CC=C5[C@@H]6CC(C)(C)CC[C@]6(C(=O)O)[C@H](O)C[C@@]5(C)[C@]4(C)CC[C@H]3C2(C)C)O[C@H](CO)[C@@H](O)[C@@H]1O (some centres undefined),inactive
6,COC(=O)C1C(O)CCC2CN3CCc4c([nH]c5ccccc45)C3CC21 (centres undefined),12.6 µM (active)
7,C=C1CCc2occ(C)c2[C@H]2[C@H]1[C@@]13O[C@@]1(C[C@@H](C)[C@H]3OC(C)=O)[C@H]1O[C@@]21C,inactive
8,CC(=O)[C@@H]1C[C@H](C(C)(C)O[C@@H]2O[C@H](CO)[C@@H](O)[C@H](O)[C@H]2O)CC[C@@]2(CO)OC(=O)C[C@@H]12,inactive
9,CC1=CC2=C(C)C(=O)[C@](C)(O)[C@H](O)C2=CO1,inactive
10,CC1CC(O)/C=C/C(O)/C=C\C(=O)O1 (centres undefined),inactive
11,Oc1ccccc1-c1cc(-c2ccccc2F)[nH]n1,inactive
12,CN(C)CC(c1ccc(O)cc1)C1(O)CCCCC1 (centres undefined),inactive
13,C=C1[C@@H]2CC[C@@]3(C)[C@H](c4ccoc4)OC(=O)C[C@]13O[C@H]1CC(=O)C(C)(C)[C@H](C(O)C(=O)OC)[C@]12C (some centres undefined),inactive
14,CCN=C1N[C@@H]2[C@@H](O)[C@H](O)[C@@H](CO)O[C@@H]2S1,inactive
15,CC(CC12CCCN1C(=O)C1CCCN1C2=O)OC(N)=O (centres undefined),inactive
16,CC1(C)C=Cc2c(ccc3c2N=C2C(C)(C)[C@@H]4C[C@]56CCCN5C(=O)[C@@]4(C[C@]23O)NC6=O)O1,inactive
17,C=C1C(OC(C)=O)C(=O)C2C(C)(C)C(O)CCC2(C)C1CC(OC(C)=O)/C(C)=C/COC(C)=O (centres undefined),inactive
18,Fc1ccc(-c2c3cccc(C(F)(F)F)c3nn2Cc2ccc(F)cc2Cl)cc1,inactive
19,COc1cc(CC2COC(c3ccc(OC4OC(CO)C(O)C(O)C4O)c(OC)c3)C2CO)ccc1O (centres undefined),inactive
20,FC(F)(F)Oc1ccc(-c2ccc3nnc(C(F)(F)F)n3c2)cc1,inactive

row,Compound,Potency
1,OC[C@H]1O[C@@H](OCc2ccccc2)[C@H](O[C@@H]2OC[C@@H](O)[C@H](O)[C@H]2O)[C@@H](O)[C@@H]1O,inactive
2,N#CN1CCC[C@@H](n2nc(-c3ccc(Oc4ccc(F)cc4F)cc3)c(C(N)=O)c2N)C1,inactive
3,CC(=O)C1CCC(=O)N1Cc1ccccc1 (centres undefined),inactive
4,COC(=O)[C@]1(C)CCC[C@@]2(C)[C@@H]3CC[C@@H]4C[C@@]3(CC[C@@H]21)C[C@H]4C(=O)O,inactive
5,NCCCCN(Cc1nc2ccccc2[nH]1)[C@H]1CCCc2cccnc21,inactive
6,CC1CCC23COC(=O)C2=CC(O)CC3C1(C)CCc1ccoc1 (centres undefined),inactive
7,C[C@]1(OC(=O)/C=C/c2ccc(O)cc2)C[C@@H](O)[C@]2(O)C=CO[C@@H](O[C@@H]3O[C@H](CO)[C@@H](O)[C@H](O)[C@H]3O)C12 (some centres undefined),inactive
8,CN(C)c1ccc(C2O[C@@H](c3ccccc3)C[C@H](c3ccccc3)O2)cc1 (some centres undefined),inactive
9,CC1CCC2(NC1)OC1C(O)C3C4CCC5CC(O[C@@H]6O[C@H](CO)[C@@H](O)[C@H](O)[C@H]6O[C@@H]6O[C@@H](C)[C@H](O)[C@@H](O)[C@H]6O)CCC5(C)C4CCC3(C)C1C2C (some centres undefined),inactive
10,COc1ccc(C(=O)NCc2cc(C(C)C)no2)cc1OC1CCN(C)CC1,inactive
11,CC(=O)OC1(C)CC(O)C2(O)C=COC(OC3OC(CO)C(O)C(O)C3O)C12 (centres undefined),inactive
12,CC(=O)OC12CC(C)C(O)C1/C=C(/COC1OC(CO)C(O)C(O)C1O)CCC1C(/C=C(\C)C2=O)C1(C)C (centres undefined),inactive
13,O=C(O)c1ccc(NC(=O)[C@H](CC2CCCC2)n2cnc(C(F)(F)F)c2)nc1,inactive
14,Oc1ccc(CC2NCCc3cc(O)c(O)cc32)cc1 (centres undefined),inactive
15,O=C(O[C@@H]1O[C@H](CO)[C@@H](O)[C@H](O)[C@H]1O)c1ccccc1,inactive
16,CC(C)C1(O)C=C2C(=O)CC3C(C)(C(=O)O)CCCC3(C)C2CC1 (centres undefined),inactive
17,Cc1cn(C[C@H](N)C(=O)O)c(=O)n(Cc2ccsc2C(=O)O)c1=O,inactive
18,C=C(CCO)C(=O)OCC1OCC(OC(=O)C(=C)CCO[C@@H]2O[C@H](COC(=O)C(=C)CCO[C@@H]3O[C@H](CO)[C@@H](O)[C@H](O)[C@H]3O)[C@@H](O)[C@H](O)[C@H]2O)C(O)C1O (some centres undefined),inactive
19,Cc1nc(-c2cccnc2)sc1C(=O)Nc1ccccc1-c1cn2c(CN3CCOCC3)csc2n1,inactive
